The panel holds about 83,000 compounds, 20% with a hit somewhere; the sample as a whole holds those more often.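 Cells were grown in 96-well plates and exposed to the test compound at a single concentration for 48 hours; results are reported as percent growth, with values below 10 considered active.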 The source made the active and inactive calls.
Experiments:
Assay in all cases: NCI-60 one-dose screen, 48 h (100 = growth as untreated, 0 = no growth, -100 = all killed)
Details in all cases: 10 µM unless noted
SR leukemia = system: SR leukemia
RPMI-8226 leukemia = system: RPMI-8226 leukemia
OVCAR-8 ovarian = system: OVCAR-8 ovarian
OVCAR-5 ovarian = system: OVCAR-5 ovarian
OVCAR-4 ovarian = system: OVCAR-4 ovarian
SK-OV-3 ovarian = system: SK-OV-3 ovarian
IGROV1 ovarian = system: IGROV1 ovarian
OVCAR-3 ovarian = system: OVCAR-3 ovarian
HS 578T breast = system: HS 578T breast
NCI/ADR-RES ovarian = system: NCI/ADR-RES ovarian

Measured: growth

CCN(C(=O)c1cc2ccccc2[nH]1)[C@H]1CCC[C@@H](NCc2ccc(OC)cc2)C1
inactive: SR leukemia 69.2% | RPMI-8226 leukemia 86% | OVCAR-8 ovarian 100% | OVCAR-5 ovarian 85.5% | OVCAR-4 ovarian 83.3% | SK-OV-3 ovarian 96.6% | IGROV1 ovarian 85.4% | OVCAR-3 ovarian 89.6% | HS 578T breast 89.3% | NCI/ADR-RES ovarian 88.4%

O=c1cc(C2NCCc3c2[nH]c2ccccc32)c2c(ccc3ccccc32)o1 (stereo not given)
inactive: SR leukemia 51.3% | RPMI-8226 leukemia 73.6% | OVCAR-8 ovarian 60.1% | OVCAR-5 ovarian 78.3% | OVCAR-4 ovarian 62.3% | IGROV1 ovarian 33.4% | OVCAR-3 ovarian 95.1% | HS 578T breast 55.9% | NCI/ADR-RES ovarian 78.7%
active: SK-OV-3 ovarian 5.15%

O=C(CNc1c(Cl)cccc1Cl)Nc1ccc(-c2nc3ccccc3s2)cc1
inactive: SR leukemia 10.7% | RPMI-8226 leukemia 59.8% | OVCAR-8 ovarian 66.7% | OVCAR-5 ovarian 110% | OVCAR-4 ovarian 17.5% | SK-OV-3 ovarian 97.8% | IGROV1 ovarian 49.3% | OVCAR-3 ovarian 54.4% | HS 578T breast 87.2% | NCI/ADR-RES ovarian 64%

O=C1CCC/C=C\C[C@H]2C=CC(=O)/C2=C/C[C@H](C/C=C\CC(F)(F)F)O1
inactive: OVCAR-8 ovarian 10.4% | OVCAR-4 ovarian 20.6% | HS 578T breast 23.2%
active: SR leukemia 4.02% | RPMI-8226 leukemia -4.51% | OVCAR-5 ovarian -6.91% | SK-OV-3 ovarian -7.52% | IGROV1 ovarian -25.8% | OVCAR-3 ovarian -69.7% | NCI/ADR-RES ovarian 8.83%

C/C1=C\CCC2(C)OC2CC2CCC(C)(O)C(CC1)C2(C)C (stereo not given)
inactive: SR leukemia 92.4% | RPMI-8226 leukemia 111% | OVCAR-8 ovarian 89.8% | OVCAR-5 ovarian 112% | OVCAR-4 ovarian 99.7% | SK-OV-3 ovarian 112% | IGROV1 ovarian 93.9% | OVCAR-3 ovarian 118% | HS 578T breast 83.8% | NCI/ADR-RES ovarian 104%

O=[N+]([O-])c1cccc(-c2cc(-c3cc(Br)ccc3O)[nH]n2)c1
active: RPMI-8226 leukemia -2.85% | OVCAR-3 ovarian 2.12%
inactive: SR leukemia 19.7% | OVCAR-8 ovarian 33.9% | OVCAR-5 ovarian 55.4% | OVCAR-4 ovarian 16.3% | SK-OV-3 ovarian 30.6% | IGROV1 ovarian 13.7% | HS 578T breast 46.6% | NCI/ADR-RES ovarian 19.2%

CC(Br)C(Br)c1cc2c(cc1Br)OCO2 (stereo not given)
inactive: SR leukemia 98.6% | RPMI-8226 leukemia 105% | OVCAR-8 ovarian 100% | OVCAR-5 ovarian 98.6% | OVCAR-4 ovarian 105% | SK-OV-3 ovarian 84% | IGROV1 ovarian 97.5% | OVCAR-3 ovarian 107% | NCI/ADR-RES ovarian 99.1%
active: HS 578T breast -96.5%

COc1ccc(-c2nc3sccn3c2-c2ccnc(NCCNS(=O)(=O)c3ccc(C(F)(F)F)cc3)n2)cc1
active: RPMI-8226 leukemia 8.83% | OVCAR-8 ovarian 7.86% | OVCAR-3 ovarian 2.1% | NCI/ADR-RES ovarian 9.11%
inactive: SR leukemia 11.6% | OVCAR-5 ovarian 59% | OVCAR-4 ovarian 15.9% | SK-OV-3 ovarian 29.6% | IGROV1 ovarian 16.2% | HS 578T breast 41%

C=CCN=C1NC(=O)/C(=C/c2cc(C(C)(C)C)c(O)c(C(C)(C)C)c2)S1
inactive: SR leukemia 32.9% | RPMI-8226 leukemia 92.1% | OVCAR-8 ovarian 95.8% | OVCAR-5 ovarian 92.1% | OVCAR-4 ovarian 70.3% | SK-OV-3 ovarian 74.8% | IGROV1 ovarian 85.7% | OVCAR-3 ovarian 46.9% | HS 578T breast 76.9% | NCI/ADR-RES ovarian 70%

COc1ncc(-c2ccc3ncnc(Nc4cccc(Cl)c4)c3c2)cc1NS(=O)(=O)C1CC1
active: SK-OV-3 ovarian 8.08% | IGROV1 ovarian -38.6%
inactive: SR leukemia 46.9% | RPMI-8226 leukemia 26.7% | OVCAR-8 ovarian 41.7% | OVCAR-5 ovarian 28% | OVCAR-4 ovarian 34.8% | OVCAR-3 ovarian 20.1% | HS 578T breast 13.6% | NCI/ADR-RES ovarian 40.8%

Source: PubChem BioAssay (NCI)
